Values joined by “and” are separate entries in the source; they are usually repeats but may differ in a detail not shown here. Identical values can stand only once. Compounds without any hit were thinned out: in the full panel of roughly 83,000, 20% have a hit.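 Treatment: one concentration, 48 hours, 96-well format. Scoring: percent growth, with anything below 10 considered active.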 Active and inactive are the calls of the source. Where a SMILES comes first, the peptide text is derived from it. The star is where a group is joined. Trt = c1ccc(C(c2ccccc2)(c2ccccc2)*)cc1; Cbz = O=C(OCc1ccccc1)*

One test relates to LOX IMVI melanoma. Briefly: NCI-60 one-dose screen, 48 h (100 = growth as untreated, 0 = no growth, -100 = all killed). The settings on record: 10 µM. How it is done:
Growth inhibition of the LOX IMVI human tumor cell line is measured as a screen for anti-cancer activity. Cells are grown in 96 well plates and exposed to the test compound for 48 hours. Compounds are tested at a single concentration, which is 10^-5 M for most compounds. The reported endpoint is percent growth (GI% or GIPRCNT), where numbers from 0 - 100% represent growth inhibition, and numbers from -100% - 0 represent cell death. For example, a value of 40 represents 60% growth inhibition. A value of 0 means no net growth occurred over the course of the experiment. A value of -40 indicates 40% of cells at the beginning of the experiment died by the end of the experiment. A value of -100 means all cells are dead at the end of the experiment.
NCI-60 Human Tumor Cell Lines Screen was performed using the standard one-dose NCI protocol, which is described in more detail at https://dtp.cancer.gov/discovery_development/nci-60/default.htm.
Compounds with GIPRCNT values below 10 were considered active. Activity score was based on GIPRCNT using the following formula: […]
Score is 0 for GIPRCNT values of 100 or above, 50 for GIPRCNT values of 0, and 100 for GIPRCNT values of -100.
As for `O=C(O)c1c(Cl)c(Cl)c(Cl)c(Cl)c1-c1c2cc(I)c(=O)c(I)c-2oc2c(I)c(O)c(I)cc12`, the growth is 98.6% (inactive) and 92% (inactive) and 87.7% (inactive).

Still in this test, the particulars now being: 10 µM unless noted.
Consider `CN1c2ccccc2C(C)(C)C12C=Cc1cc(O)ccc1O2` (stereo not given), for which the growth was 47.2% (inactive).
Take `N#CSCc1c(Cl)cccc1Cl`: the growth is 49.9% (inactive).
In the case of `COC(=O)C(CSC(c1ccccc1)(c1ccccc1)c1ccccc1)NC(=O)C(CC(N)=O)NC(=O)OCc1ccccc1` (stereo not drawn) (Cbz-Asn-Cys(Trt)-OMe; configuration not given here), the growth is -12% (active).
Regarding `Oc1c(Cl)cc(Cl)c2cccnc12`, the growth is 32.5% (inactive) and 39.4% (inactive).
The same measure, in the same setting: with `O=C(O)c1ccc2c3c(ncnc13)-c1ccccc1C2=O` the figure was 21.5% (inactive).
For `O=C1c2ccccc2C(=O)c2sc(Nc3ccc(Cl)cc3)nc21`, the growth was -85.8% (active).
As to `O=C(/C=C/c1cccc(Cl)c1)c1ccccc1`, the growth is 60.5% (inactive) and 20.8% (inactive).
Turning to `CN(C)c1ccc(C(=C2C=CC(=[N+](C)C)C=C2)c2ccc(N(C)C)cc2)cc1` (tested in a mixture with another compound), the growth is -89.2% (active).
On the same count and under the same terms, for `c1ccc2c(c1)Nc1cc3ccccc3cc1N2` the value was 11.3% (inactive); for `Oc1c(Cl)c2ccccc2c2ccccc12`, 98% (inactive).
Regarding `CCC(CCCN(CC)CCc1ccccc1)OC(=O)c1cc(OC)c(OC)c(OC)c1` (stereo not given), the growth was 80.9% (inactive).
As for `O=C(Oc1cccc2cccnc12)c1ccccc1`, the growth is 70% (inactive) and 100% (inactive).
As to `CCCCCCCCCCCCCCCCOP(=O)([O-])OCC[N+](C)(C)C`, the growth was 27.8% (inactive).
On to `O=C1C=CC(=O)N1C1c2ccccc2-c2ccccc21`, for which the growth is 93.9% (inactive).
Take `CC1=CC(O)C2CC1C2(C)C` (stereo not given): the growth was 98% (inactive) and 105% (inactive).
On to `CC(C)c1ccc2nc3ccc(C(=O)NCCN4CCN(c5ccccc5)CC4)cn3c(=O)c2c1`, for which the growth was 56.1% (inactive).
Regarding `O=C(CC1(O)C(=O)Nc2c(Cl)ccc(Cl)c21)c1ccc(Cl)cc1Cl` (stereo not given), the growth is 100% (inactive).
On to `CCN1/C(=C\c2cc[n+](CC)c3ccccc23)C=Cc2ccccc21`, for which the growth is 4.04% (active).
`CN(C)CCOc1ccc2c(c1)C(=O)/C(=C\c1ncc([N+](=O)[O-])n1C)C2`: the growth was -41.9% (active).
On the same count and under the same terms, for `COc1ccccc1OC(=O)Oc1ccccc1OC` the value was 107% (inactive) and 95% (inactive).
With `Cc1cc(N)c2ccccc2[n+]1CCCCCCCCCC[n+]1c(C)cc(N)c2ccccc21`, the growth is -73% (active) and 37.4% (inactive).
Take `COC(=O)Nc1nc2ccc(C(=O)c3ccccc3)cc2[nH]1`: the growth is 37.6% (inactive) and 31.3% (inactive) and 31.1% (inactive).
Turning to `Oc1c(Br)cc(Cl)cc1C(c1cc(Cl)cc(Br)c1O)C(Cl)(Cl)Cl`, the growth was 34.3% (inactive).
On to `CCC(c1cccc(O)c1)C(CC)c1cccc(O)c1` (stereo not given), for which the growth was 57.8% (inactive).
Regarding `CCCCCCC(C)c1ccccc1O` (stereo not given) (tested in a mixture with another compound), the growth was 95.8% (inactive).
On to `O=C1C2=C(Nc3cc([N+](=O)[O-])ccc3N2)OC1c1c2ccccc2cc2ccccc12` (stereo not given), for which the growth was 38.1% (inactive).
Consider `O[C@H]1[C@H]2c3cc4c(cc3CN3CCC(=C[C@@H]1O)[C@H]23)OCO4`, for which the growth is 0.731% (active).
With `CNc1ccc(N)cc1`, the growth is 104% (inactive).
Still for that read-out and setting: for `CCOC(=O)c1c(C)[nH]c(CO)c1C` the value was 101% (inactive).
Take `Cc1ccc(C(=Nc2ccccc2)N=P(c2ccccc2)(c2ccccc2)c2ccccc2)cc1`: the growth was -82.9% (active).
Regarding `CN(Cc1cnc2nc(N)nc(N)c2n1)c1ccc(C(=O)NC(CCC(=O)O)C(=O)O)cc1` (stereo not given), the growth is 13.2% (inactive).
`N#CC1C(=O)SC2c3ccccc3C(=O)c3ccccc3C12` (stereo not given): the growth was 95.3% (inactive).
As for `CN=C(N)N/N=C(\C)c1ccc2c(c1)Cc1cc(/C(C)=N/NC(N)=NC)ccc1-2`, the growth is -49.3% (active).
On the same count and under the same terms, for `O=C(Nc1ccc(F)cc1)ON=C1CCCCC1` the value was 88.2% [100 µM] (inactive).
On to `CC(=Nc1ccc(N(C)C)cc1)c1ccccc1`, for which the growth is 60.2% (inactive).
In the case of `N#Cc1ccc([N+](=O)[O-])o1`, the growth was 108% (inactive).
Regarding `Cc1cc2nc(CS)[nH]c2cc1C`, the growth is 88% (inactive).
As to `COc1ccc2nc3cc(Cl)ccc3c(NCCNc3c4ccc(Cl)cc4nc4ccc(OC)cc34)c2c1`, the growth was -84.9% (active).

The same test, now with this note: 100 µM.
Take `O=C(O)c1c(Cl)c(Cl)c(Cl)c(Cl)c1-c1c2cc(I)c(=O)c(I)c-2oc2c(I)c(O)c(I)cc12`: the growth was -76.1% (active).

Source of the values: PubChem BioAssay (NCI).
